The values that follow come from PubChem BioAssay (EPA / NIEHS).

Inconclusive results are not listed. Active and inactive are the calls of the source. How the source made its calls: active means hit-call score of the fitted dose curve at least 0.9, where 1 is the maximum; inconclusive means response in the unintended direction; inactive means score below 0.9.

Assay [1] can be described thus: TOX21_p53_BLA_p3_viability: Viability Assessment in the Tox21 HCT-116 p53 Agonism Beta-lactamase Assay, Phase 3 (AID 2283593).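 Further: cells exposed to compound for 16 h before reading.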 The procedure, abridged:
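Cellular ATP was quantified by CellTiter-Glo luminescence, read after 30 min at room temperature. Beforehand, HCT116 cells (4000/well) received compound 5 h post-seeding, 217-fold diluted from DMSO, then incubated 16 h at 37C.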

Assay [2] has as its target Cellular tumor antigen p53 (Homo sapiens) (UniProt P04637). Kind of assay: TOX21_p53_BLA_p3_ratio: Tox21 HCT-116 p53 Agonism Beta-lactamase Assay, Ratio, Phase 3 (AID 2283596). The procedure, abridged:
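HCT116 p53-bla cells (4000/well) given compound in DMSO (217-fold dilution) after 5 h, incubated 16 h at 37C. CCF4-AM substrate 2 h at room temperature; 460/530 nm emission ratio, gain fitted against DMSO.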

Assay [3] is described as follows: TOX21_p53_BLA_p4_viability: Viability Assessment in the Tox21 HCT-116 p53 Agonism Beta-lactamase Assay, Phase 4 (AID 2283597).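 Further: hits lower the luminescence signal meaning cytotoxicity.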 The procedure, abridged:
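Luminescent ATP readout (CellTiter-Glo, 30 min, room temperature) in the same wells as the p53 bla ratio. HCT116 cells were treated for 16 h at 37C with DMSO-dissolved compounds.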

Assay [4] addresses Cellular tumor antigen p53 (Homo sapiens) (UniProt P04637). Kind of assay: TOX21_p53_BLA_p5_ratio: Tox21 HCT-116 p53 Agonism Beta-lactamase Assay, Ratio, Phase 5 (AID 2283599). The procedure, abridged:
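Beta-lactamase reporter ratio (blue 460 nm over green 530 nm, 405 nm excitation) after 2 h CCF4-AM loading, in HCT-116 cells exposed 16 h at 37 C to compounds pinned at 217-fold dilution. Increases relative to DMSO baseline scored.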

A short description of assay [5]: TOX21_p53_BLA_p5_viability: Viability Assessment in the Tox21 HCT-116 p53 Agonism Beta-lactamase Assay, Phase 5 (AID 2283600). The procedure, abridged:
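Seeded cells (4000/well) settle 5 h before compound addition. Plates then incubate 16 h at 37C, receive FRET substrate for 2 h, and finally CellTiter-Glo, with luminescence measured after a 30 min room-temperature incubation.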

In assay [6] the target is Cellular tumor antigen p53 (Homo sapiens) (UniProt P04637). Kind of assay: TOX21_p53_BLA_p4_ratio: Tox21 HCT-116 p53 Agonism Beta-lactamase Assay, Ratio, Phase 4 (AID 2283601). The procedure, abridged:
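Signal is the blue/green (460nm/530nm) ratio of cleaved versus uncleaved CCF4-AM substrate, read after 2 h substrate loading. Cells were HCT116 carrying the p53-responsive beta-lactamase reporter, dosed 16 h at 37C, 5% CO2; CellTiter-Glo measured in parallel.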

Assay [7] is described as follows: Tanguay_ZF_120hpf_MORT_legacy: (Legacy) Oregon State University Tanguay Lab 120 Hour Post-fertilization zebrafish Assay for Mortality (AID 2283633).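 On AC50: fitted as increase in binary mortality versus DMSO negative control.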 The procedure, abridged: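 Single dechorionated Tropical 5D embryos were held with test chemical (0.64% DMSO final) from 6 to 120 hpf at 28C under foil. Deaths at 24 or 120 hpf were recorded as binary calls, analysed for increase over DMSO controls.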

Assay [8] is described as follows: Tanguay_ZF_120hpf_EYE_legacy: (Legacy) Oregon State University Tanguay Lab 120 Hour Post-fertilization zebrafish Assay for Eye Malformation (AID 2283636). The procedure, abridged: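 Read-out is binary presence or absence of eye malformation, scored by brightfield microscopy at 120 hpf. Single larvae were exposed from 6 hpf in embryo medium containing 0.64% DMSO, with DMSO as baseline.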

A short description of assay [9]: Tanguay_ZF_120hpf_SNOU_legacy: (Legacy) Oregon State University Tanguay Lab 120 Hour Post-fertilization zebrafish Assay for Snout Malformation (AID 2283637). The procedure, abridged:
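Snout malformation read as a yes/no call on brightfield images of 120 hpf larvae (Tropical 5D strain). Static exposure began at 6 hpf on dechorionated embryos in 0.64% DMSO, with gain of signal analysed versus DMSO controls.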

The nature of assay [10]: Tanguay_ZF_120hpf_JAW_legacy: (Legacy) Oregon State University Tanguay Lab 120 Hour Post-fertilization zebrafish Assay for Jaw Malformation (AID 2283638).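 On AC50: active means more embryos with jaw malformation than DMSO controls.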 The procedure, abridged: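 Wild-type 5D embryos, chorion removed at 4 hpf, dosed singly from 6 hpf; 28C static, sealed, foil-covered, to 120 hpf. Endpoint: jaw defect yes/no (brightfield); mortality excludes scoring.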

A short description of assay [11]: Tanguay_ZF_120hpf_OTIC_legacy: (Legacy) Oregon State University Tanguay Lab 120 Hour Post-fertilization zebrafish Assay for Otic Vesicle Malformation (AID 2283639). The procedure, abridged:
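Tropical 5D wild-type zebrafish embryos were exposed statically in sealed, foil-covered plates at 28C until 120 hpf, with 0.64% (vol/vol) DMSO final. Otic vesicle malformation was scored present/absent by brightfield microscopy, with DMSO as baseline.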

A short description of assay [12]: Tanguay_ZF_120hpf_BRAI_legacy: (Legacy) Oregon State University Tanguay Lab 120 Hour Post-fertilization zebrafish Assay for Brain Malformation (AID 2283641). The procedure, abridged:
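Static exposure of staged wild-type embryos until 120 hpf, kept at 28C with light excluded and final DMSO of 0.64% (vol/vol). Presence or absence of brain malformation was noted under brightfield; mortality precluded scoring.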

A short description of assay [13]: Tanguay_ZF_120hpf_PFIN_legacy: (Legacy) Oregon State University Tanguay Lab 120 Hour Post-fertilization zebrafish Assay for Pectoral Fin Malformation (AID 2283648).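 Further: each larva judged yes or no for fin defect by brightfield with dead larvae skipped.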 The procedure, abridged: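 5D WT zebrafish; pronase dechorionation 4 hpf; 1 embryo/well at 6 hpf; static exposure to 120 hpf, 28C, sealed, foil-covered; final DMSO 0.64% v/v; 5 uM trimethyltin chloride positive control; fin defect scored yes/no.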

Assay [14] can be described thus: Tanguay_ZF_120hpf_CFIN_legacy: (Legacy) Oregon State University Tanguay Lab 120 Hour Post-fertilization zebrafish Assay for Caudal Fin Malformation (AID 2283649). The procedure, abridged:
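Single dechorionated 5D wild-type embryos are dosed at 6 hpf (final DMSO 0.64%) and held statically at 28C. Caudal fin malformation is recorded as present or absent at 120 hpf under brightfield, excluding dead embryos.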

Assay [15] is described as follows: Tanguay_ZF_120hpf_PIG_legacy: (Legacy) Oregon State University Tanguay Lab 120 Hour Post-fertilization zebrafish Assay for Pigmentation Malformation (AID 2283650). The procedure, abridged: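 Pronase dechorionation at 4 hpf; embryos plated at 6 hpf, one per well; static exposure, sealed and foil-covered, 28C, to 120 hpf; pigmentation read by brightfield, binary; DMSO 0.64% baseline, 5uM trimethyltin chloride positive control.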

Assay [16] in a line: Tanguay_ZF_120hpf_CIRC_legacy: (Legacy) Oregon State University Tanguay Lab 120 Hour Post-fertilization zebrafish Assay for Circulatory Malformation (AID 2283651). The procedure, abridged:
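Tropical 5D wild-type embryos, dechorionated with pronase at 4 hpf, were placed singly in wells at 6 hpf and exposed statically at 28C to 120 hpf (0.64% DMSO final). Circulatory malformation was scored present/absent by brightfield microscopy.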

The nature of assay [17]: Tanguay_ZF_120hpf_AXIS_legacy: (Legacy) Oregon State University Tanguay Lab 120 Hour Post-fertilization zebrafish Assay for Body Axis Malformation (AID 2283635).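 On AC50: potency for an increased fraction of larvae scored with body axis malformation.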 The procedure, abridged:
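Each dechorionated embryo was exposed alone from 6 hpf, with DMSO at 0.64% (vol/vol) and trimethyltin chloride 5 uM as positive control. Axis malformation was recorded at 120 hpf unless the embryo had died.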

The nature of assay [18]: Tanguay_ZF_120hpf_SOMI_legacy: (Legacy) Oregon State University Tanguay Lab 120 Hour Post-fertilization zebrafish Assay for Somite Malformation (AID 2283647). The procedure, abridged: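 Somitogenesis defects are recorded as binary calls in whole larvae at 120 hpf after continuous static chemical exposure starting at 6 hpf in dechorionated 5D embryos. DMSO serves as negative control and baseline.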

Assay [19] can be described thus: Tanguay_ZF_120hpf_YSE_legacy: (Legacy) Oregon State University Tanguay Lab 120 Hour Post-fertilization zebrafish Assay for Yolk Sac Edema (AID 2283634). The procedure, abridged:
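Single dechorionated embryos were held in sealed plates at 28C with test chemical (0.64% DMSO final) from 6 hpf until 120 hpf. Edema of the yolk sac was then recorded as a binary endpoint; non-mortality endpoints were skipped for dead embryos.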

The nature of assay [20]: Tanguay_ZF_120hpf_PE_legacy: (Legacy) Oregon State University Tanguay Lab 120 Hour Post-fertilization zebrafish Assay for Pericardial Edema (AID 2283640). The procedure, abridged:
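Zebrafish larvae are exposed from early development to 120 hpf at 28C, with 0.64% DMSO final. Each surviving larva receives a yes/no pericardial edema call by brightfield imaging, analysed relative to the DMSO baseline.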

Cellular tumor antigen p53 (Homo sapiens), sequence (P04637 whole entry, looked up): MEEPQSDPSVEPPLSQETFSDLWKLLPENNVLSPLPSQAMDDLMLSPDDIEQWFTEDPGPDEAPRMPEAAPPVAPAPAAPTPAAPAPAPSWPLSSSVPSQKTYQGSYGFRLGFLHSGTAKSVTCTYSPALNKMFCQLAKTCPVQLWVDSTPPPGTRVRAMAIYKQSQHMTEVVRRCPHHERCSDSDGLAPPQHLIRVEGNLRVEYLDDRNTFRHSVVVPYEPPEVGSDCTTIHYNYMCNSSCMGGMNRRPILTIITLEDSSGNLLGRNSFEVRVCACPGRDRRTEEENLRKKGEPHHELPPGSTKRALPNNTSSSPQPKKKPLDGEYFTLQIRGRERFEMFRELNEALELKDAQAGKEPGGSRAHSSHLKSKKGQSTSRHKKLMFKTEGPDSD

For the molecule `O=c1[nH]sc2ccccc12`, the call in assay [1], in assay [2], in [3], in assay [4], in [5] and in assay [6] was inactive. Further, the molecule was called inactive in assay [7], in assay [8], in assay [9], in assay [10], in [11] and in [12]. In addition, the molecule was classed as inactive in assay [13], in assay [14], in [15] and in assay [16].

Regarding `CC1=CC(=O)/C(=C(/C)O)C(=O)O1`, the molecule was called inactive in assay [1], in assay [2], in assay [4], in assay [5], in [6] and in assay [7]. The call in assay [17], in assay [10], in [11], in [12], in assay [13] and in [14] was inactive. The molecule was called inactive in [15] and in [16].

Regarding `CCCCOC(=O)CC(CC(=O)OCCCC)(OC(C)=O)C(=O)OCCCC`, the outcome in [2], in [3], in [5], in [6], in [7] and in assay [17] was inactive. The molecule was classed as inactive in [9], in assay [10], in assay [11], in assay [12], in assay [13] and in assay [15]. Further, in assay [16], the molecule was called inactive.

As for `CCCCCCCC[Si](OCC)(OCC)OCC`, the molecule was classed as inactive in assay [1], in assay [2], in assay [4], in assay [6], in [7] and in assay [17]. Also, the result in assay [9], in assay [10], in assay [11], in assay [12], in assay [18] and in assay [14] was inactive. The result in assay [15] was inactive.

Regarding `CCCCCCCCN(C)CCCCCCCC`, the call in [1], in [2], in [3], in assay [6], in assay [7] and in [17] was inactive. For the same molecule, the molecule was classed as inactive in assay [8], in assay [9], in assay [10], in [12], in [13] and in assay [14]. Also, in [16], the outcome was inactive.

Take `OC12N=C(c3ccccc3)SC1Cc1cc(Cl)ccc12` (stereo unspecified): the AC50 in assay [3] is 66.6 µM (active); in assay [6] it was 86.6 µM (active); in [17] it was 50 µM (active); in [8], 11.1 µM (active); in assay [9], 15.1 µM (active); in assay [10], 45.3 µM (active). Further, the AC50 was 48.1 µM (active) in assay [14] and 44.5 µM (active) in assay [15]. For the same molecule, the outcome in assay [4], in assay [7], in [11], in assay [12], in [13] and in [16] was inactive.

On to `Cc1oc2c(NC(=O)c3c(Cl)cccc3Cl)cccc2c1C(C)(C)O`, for which the outcome in assay [1], in assay [2], in assay [3], in assay [4], in [5] and in [19] was inactive. For the same molecule, the outcome in assay [17], in assay [8], in [9], in assay [10], in assay [11] and in assay [20] was inactive. Also, the call in assay [12], in assay [13], in assay [14], in [15] and in assay [16] was inactive. Moreover, the concentration at half-maximal activity (AC50) in assay [7] is 26 µM (active).
